Experimental findings from PubChem BioAssay AID1852 (Sanford-Burnham Center for Chemical Genomics, 2009) are described below.

About 1,100 (44%) of roughly 2,500 compounds were called active. The set was probably picked from earlier hits. This is one part of the list. Unmarked numbers belong to inactive results.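 The calls were made as follows: active = inhibition above 50% at 4 µM in the single-point screen; inactive = inhibition of 50% or less.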

This test can be described thus: blockers of TNF-a NF-kB luciferase induction – cell-based, HEK293T NF-kB-Luc, luminescence, selectivity assay for NOD1/NOD2 signaling inhibitor project, primary screen (AID 1852). As to conditions: TNF-a induced, 14 h, at 4 µM, stronger effect = higher value.
For `O=C(CN1C(=O)c2ccccc2S1(=O)=O)c1ccc(F)cc1`, the inhibition – broadly, the drop in the measured response relative to a control, in per cent – was 29.1%. `O=C(CSC1=NNC(c2ccccn2)S1)Nc1ccccc1` (centres undefined): the inhibition is 50.1% (active).

In the case of `O=[N+]([O-])c1cccc(S(=O)(=O)Nc2nc3ccccc3nc2Nc2cccc(S(=O)(=O)N3CCCCC3)c2)c1`, the inhibition was 97.6% (active). On to `O=C(Nc1ccc(Cl)c(Cl)c1)Nc1ccc(Br)cc1F`, for which the inhibition is 106% (active). Turning to `O=C(N/N=C/c1ccccn1)c1cc([N+](=O)[O-])cc([N+](=O)[O-])c1`, the inhibition was 96.4% (active). With `Cc1ccccc1S(=O)(=O)Cc1ccc(C(=O)N2CCN(c3cccc(C)c3C)CC2)o1` the figure was -33.6%; with `Cc1c(-c2ccccc2)oc2c(C(=O)N3CCN(c4ccc([N+](=O)[O-])cc4)CC3)cccc2c1=O`, 60.9% (active); with `O=C(N/N=C/c1ccccn1)c1ccc(Cl)c(Cl)c1`, 101% (active). In the case of `Cc1ccc2c(c1)[nH]c1c(N3CCN(Cc4ccccc4)CC3)ncnc12`, the inhibition is 72.7% (active). `COc1ccc(C)cc1NC(=O)CSc1ccc(-c2ccco2)nn1`: the inhibition is -4.4%. Turning to `O=C(Oc1cc2oc(=O)cc(-c3ccccc3)c2cc1Cl)C1CCCCC1`, the inhibition was 77.6% (active).

On to `Cc1ccc(S(=O)(=O)CC#CCOC(=O)c2ccc([N+](=O)[O-])cc2)cc1`, for which the inhibition was 91.4% (active). `C=C1CC2C(CCC3(C)C2CCC3(O)C(C)=O)C2(C)CCC(=O)C=C12` (centres undefined): the inhibition is 13.6%.

With `Cc1cc([N+](=O)[O-])ccc1-c1ccc(/C=N/NC(=O)c2ccc(Br)o2)o1`, the inhibition is -0.2%.

With `O=C(NC(NC(=S)Nc1ccccc1Cl)C(Cl)(Cl)Cl)c1cccc(Cl)c1` (centres undefined), the inhibition is -7%.

For the molecule `Cc1ccc(OCc2cc(C(=O)NC3CCCCC3)no2)cn1`, the inhibition was 46%. With `COc1ccc(CN(C)Cc2nc(Cc3cccc(F)c3)no2)c2cccnc12` the figure was 48.3%. Take `Cc1ccc(Sc2c(C=O)c3ccccc3n2C)cc1`: the inhibition is 86.4% (active). As for `COc1cc(/C=C/c2ccc3cccc(O)c3n2)ccc1O`, the inhibition is 105% (active). With `COc1ccc(C(=O)c2c(C(F)(F)F)oc3c2C(=O)c2ccccc2C3=O)cc1OC` the figure was 102% (active); with `CCCCCn1c(SCCc2ccccc2)nc2c1c(=O)[nH]c(=O)n2C`, 31.3%; with `Cc1ccc(S(=O)(=O)Nc2cccc3cccnc23)c([N+](=O)[O-])c1`, 103% (active). With `CNC(=O)COC(=O)c1ccccc1C(=O)c1ccc(Cl)c([N+](=O)[O-])c1` the figure was 81.6% (active). Turning to `Cc1ccnn1CCC(=O)N1CCCC(Nc2ccc(F)c(F)c2)C1` (centres undefined), the inhibition was 21.6%. For the molecule `CCOc1ccc(/C=C2/Sc3ccc(C(=O)N4CCOCC4)cc3N(C)C2=O)cc1OC`, the inhibition is 54.9% (active). With `COc1cccc(OCCn2cc(C=O)c3ccccc32)c1`, the inhibition was 42.4%. With `COc1ccc(NC(=O)/C(C#N)=C/c2cc(C)n(-c3ccc(N4CCOCC4)c([N+](=O)[O-])c3)c2C)cc1` the figure was 15%; with `Cc1ccc(-c2onc3ccc(C(=O)/C=C/N(C)C)cc23)cc1`, 14.5%; with `CCN1C/C(=C/c2ccc(OC)c(O)c2)C(=O)/C(=C/c2ccc(OC)c(O)c2)C1`, 101% (active). With `Nc1ncnc(Nc2ccccn2)c1[N+](=O)[O-]` the figure was 22.8%; with `COc1ccc(-c2cc(C(F)(F)F)nc(S(=O)(=O)CCCC(=O)Nc3cccnc3Cl)n2)cc1OC`, 88.1% (active); with `O=C(NCc1cccnc1)/C(=C/c1ccc(-c2cccc(Cl)c2)o1)S(=O)(=O)c1ccccc1`, 99.5% (active).

`Cc1ccc(C(=O)Nc2sc(C)c(-c3ccccc3)c2C(N)=O)cc1[N+](=O)[O-]`: the inhibition was -277%. With `CC1C/C(=C\c2cccnc2)C(=O)/C(=C/c2cccnc2)C1` (centres undefined), the inhibition was 109% (active). Turning to `Cc1c(NS(=O)(=O)c2ccc3c(c2)OCCO3)cccc1-c1nc2cccnc2s1`, the inhibition is 48.1%.

Take `Cc1cc(C)c(C#N)c(SCc2nnc(-c3ccccc3)o2)n1`: the inhibition is 0%. Regarding `CN(C)S(=O)(=O)c1cccc(CSCc2cccc(S(=O)(=O)N(C)C)c2)c1`, the inhibition is 42.8%. Take `S=c1[nH]nc(-c2cc(-c3ccccc3)n[nH]2)n1/N=C/C(Br)=C/c1ccccc1`: the inhibition is 105% (active). On to `Cc1ccc(C)c(N2CCN(C(=O)C34CC5CC(C3)CC(n3nnc(C)n3)(C5)C4)CC2)c1`, for which the inhibition was 25.2%. Turning to `CCCS(=O)(=O)c1nnnn1-c1cccc(OC)c1`, the inhibition is 76.1% (active). With `Cc1cc(-c2ccc(C)c(S(=O)(=O)N3CCN(c4ccc([N+](=O)[O-])cc4)CC3)c2)on1`, the inhibition was 16.8%. For the molecule `O=C(c1ccccc1)N1CCSc2sccc2C1=O`, the inhibition was 52.7% (active). Consider `COC(CNC(=O)c1c[nH]c2ccc(S(=O)(=O)N3CCOCC3)cc2c1=O)OC`, for which the inhibition was 9.8%. With `O=C(Oc1c(-c2ccccc2)c(=O)n2c3c(cccc13)CC2)c1ccc(F)cc1`, the inhibition was 49.3%. On to `CCCCCCc1cc2cc(C(=O)OCC)c(=O)oc2cc1O`, for which the inhibition is 9.4%. In the case of `CC(C(=O)N1CCN(c2ccccc2F)CC1)c1ccc([N+](=O)[O-])cc1` (centres undefined), the inhibition was -32.5%. Regarding `Cc1nc(N2CCN(c3ccccn3)CC2)c2c(C)c(C(=O)Nc3ccccc3F)sc2n1`, the inhibition was 4.6%.

As to `COc1ccc(-c2cn[nH]c2-c2ccc(O)cc2O)cc1`, the inhibition is 51% (active). With `COc1c(C)cc(C(=O)C2CCCN(C(=O)CCc3scnc3C)C2)cc1C` (centres undefined) the figure was 27.3%. For `Cc1nc(N2CCN(c3ccccc3O)CC2)c2c(-c3ccccc3)csc2n1`, the inhibition is -13.5%.

Regarding `Cc1nn(-c2ccccc2)c(Cl)c1C(=O)N1CCN(c2ncnc3c2cnn3-c2ccccc2)CC1`, the inhibition is 86.6% (active). On to `c1ccc(CNc2ncnc3ccccc23)cc1`, for which the inhibition was 65.6% (active). As for `CN(C)/C=C/C(=O)c1ccc2noc(-c3ccccc3)c2c1`, the inhibition was 30.4%. With `COc1ccc(NC(=O)/C(Cl)=C(/Cl)S(=O)Cc2ccc(Cl)cc2)cn1` (centres undefined) the figure was 89% (active); with `COc1ccc2cc(C(N)=O)c(=Nc3ccc(C)cc3)oc2c1`, 62.3% (active). In the case of `COc1ccc(OC)c(NC(=O)CSc2ncnc3c2cnn3-c2ccccc2Cl)c1`, the inhibition is 36.9%.

For `N#Cc1c(NC(=O)CSc2ncn[nH]2)sc2c1CCCCC2`, the inhibition is 73.9% (active). Turning to `Cc1ccc(NS(=O)(=O)c2ccc(-n3cccn3)cc2)c(C)c1`, the inhibition was 40.7%. With `Cc1sc2ncnc(N3CCN(S(=O)(=O)c4ccc(Br)cc4)CC3)c2c1C`, the inhibition was 29.2%. In the case of `COc1ccc(Cl)cc1NC(=O)CSc1nnc(Cc2cccn2C)n1-c1ccc(F)cc1`, the inhibition was 35.1%. Take `CCc1ccc(S(=O)(=O)/N=C2\C=C(Nc3ccc(C(=O)O)cc3)C(=O)c3ccccc32)cc1`: the inhibition is 49.3%. As to `Cc1cccc(-n2ncc3c2CCCC3NC(=O)C2(C(N)=O)CC2)c1C` (centres undefined), the inhibition is 29.3%.

Consider `O=C(/C(=C/c1ccc(Cl)cc1)c1nc2ccccc2[nH]1)c1cccs1`, for which the inhibition is 106% (active). Turning to `Cc1ccc(S(=O)(=O)Nc2cccc3ncccc23)s1`, the inhibition is 96.4% (active).

In the case of `CCc1nnc(NC(=O)c2ccc(Cl)c(S(=O)(=O)N3CCc4ccccc4C3)c2)s1`, the inhibition is 31.8%.

With `O=C(N/N=C/c1ccc([N+](=O)[O-])s1)c1ccccc1Br`, the inhibition was 50.8% (active). With `O=C(CNC(=O)c1cccc(Br)c1)N/N=C/c1cc(Br)cc(Br)c1O` the figure was 11.3%; with `COc1ccc(C)cc1NC(=O)c1ccccc1NS(=O)(=O)c1ccc(Cl)s1`, 87.9% (active); with `C#CC(C)(C)NC(=O)CSc1nc2c(c(=O)n(C)c(=O)n2C)n1CCCC`, 24.1%.

Turning to `O=C(Nc1nc2c(F)cc(F)cc2s1)c1ccc([N+](=O)[O-])o1`, the inhibition is -4%. Turning to `CCOc1cc(C=C(C(=O)OC)C(=O)OC)ccc1OCc1ccc([N+](=O)[O-])cc1`, the inhibition is 7.6%. For the molecule `O=C(CN1CCOCC1)Nc1nc(-c2ccc3c(c2)CCN3S(=O)(=O)c2ccccc2)cs1`, the inhibition is -1%. Consider `COC(=O)c1ccc(CSc2nc3ccccc3c(=O)n2Cc2ccco2)o1`, for which the inhibition was 6.3%. Turning to `COc1cccc(C(=O)Nc2ccc(Oc3cccc(C(F)(F)F)c3)nc2)c1`, the inhibition was 53.3% (active).

As for `Cc1ccc(C(=O)Nc2ccccc2C(=O)O)cc1S(=O)(=O)Nc1ccccc1`, the inhibition was 76.6% (active). `CCN(CC)S(=O)(=O)c1cccc(C(=O)Nc2nc3cc4c(cc3s2)OCCO4)c1`: the inhibition is 22%. As to `O=c1oc2ccc(Br)cc2cc1S(=O)(=O)c1ccc(F)cc1`, the inhibition was 68% (active).

For `CC(=O)Nc1ccc(S(=O)(=O)Nc2ccc3c(c2)CCC3)cc1`, the inhibition is 85% (active). Consider `COc1ccc(COC(=O)NC2CCN(S(=O)(=O)c3ccc(OC)cc3)CC2)cc1`, for which the inhibition was 20.6%. On to `COc1ccccc1NC(=O)C1CCCN(S(=O)(=O)c2ccc3c(c2)CC(C)N3C(C)=O)C1` (centres undefined), for which the inhibition was 47.2%. With `O=C(Nc1cccc(NC(=O)c2sc3ccccc3c2Cl)c1)c1ccco1`, the inhibition is -117%.

As for `CN(C)S(=O)(=O)N1CCC(Oc2cccc(C(=O)NC3CCCCCC3)c2)CC1`, the inhibition was 54% (active). With `CCC(NC(=O)c1ccc2nc(Cc3ccc(OC)cc3)oc2c1)c1ccncc1` (centres undefined) the figure was 34%. As for `Cc1nc2cc(N3CCN(C)CC3)c(NC(=O)Cc3ccccc3)cc2c(=O)n1Cc1ccccc1`, the inhibition is -21.7%. With `COC(=O)c1ccc(Nc2c([N+](=O)[O-])c(=O)oc3ccccc23)cc1` the figure was 99.5% (active). In the case of `Fc1ccc(NC(=S)NNc2ncc(C(F)(F)F)cc2Cl)c(F)c1`, the inhibition is 49.4%. For `CCc1ccc(C(=O)OCC(=O)c2c(N)n(CC(C)C)c(=O)n(C)c2=O)cc1`, the inhibition is 23.2%. In the case of `COc1cc(C(=O)Nc2sc3c(c2C(=O)O)CCC(C)C3)cc(OC)c1OC` (centres undefined), the inhibition was 40%. For `Cc1cccc(N2CCN(C(=S)NCCc3ccccc3)CC2)c1C`, the inhibition was -31.3%.
